Data on 10 molecules can be found in PubChem BioAssay (NCI).

The nature of assay [1]: NCI Yeast Anticancer Drug Screen. Data for the rad50 strain (AID 155).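 Note: 0% = growth of vehicle-only cultures of the same strain.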 Particulars: S. cerevisiae rad50 strain growth inhibition, stronger effect = higher value. The gist of the method:
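Readout: growth inhibition relative to vehicle-treated cultures. Compound exposure was carried out in a genetically defined yeast strain deficient in DNA damage repair.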

Assay [2] can be described thus: NCI Yeast Anticancer Drug Screen. Data for the mec2-1 strain (AID 157). Particulars: S. cerevisiae mec2-1 strain, stronger effect = higher value. The gist of the method: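 mec2-1 yeast strain, carrying an alteration in DNA damage repair or cell cycle control, was exposed to compounds; growth inhibition was measured relative to vehicle-treated controls.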
The nature of assay [3]: NCI Yeast Anticancer Drug Screen. Data for the sgs1 mgt1 strain (AID 161).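 Note: 0% = growth of cultures given vehicle only.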 Conditions: S. cerevisiae sgs1 mgt1 strain, stronger effect = higher value. Put shortly:
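Yeast cells carrying a defined DNA-repair defect were exposed to test compounds. Growth inhibition was measured relative to vehicle-treated controls.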

Assay [4] can be described thus: NCI Yeast Anticancer Drug Screen. Data for the cln2 rad14 strain (AID 165).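 Note: 0% = growth equal to vehicle treated cultures.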 Particulars: S. cerevisiae cln2 rad14 strain, stronger effect = higher value. The gist of the method: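 Yeast carrying cln2 and rad14 alterations (cell cycle control and DNA damage repair) were exposed to compounds. Growth inhibition was measured against vehicle-treated controls.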
Assay [5] in a line: NCI Yeast Anticancer Drug Screen. Data for the bub3 strain (AID 167). Conditions: S. cerevisiae bub3 mutant strain, stronger effect = higher value. Put shortly:
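Readout: yeast growth inhibition, expressed relative to vehicle-only wells. The test organism is a mutant strain from a panel with lesions in DNA repair or checkpoint genes.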

Assay [6] can be described thus: NCI Yeast Anticancer Drug Screen. Data for the mlh1 rad18 strain (AID 175). Conditions: S. cerevisiae mlh1 rad18 strain growth inhibition, stronger effect = higher value. The gist of the method:
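Growth inhibition of the yeast strain was measured after compound exposure and expressed relative to vehicle-treated controls. The strain carries defined defects in DNA damage repair.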

[7] abbreviates: at 5.0 µM (retest, dose inferred, filed as 0.5).
[8] abbreviates: at 50.0 µM (retest, dose inferred, filed as 5.0).

Compounds without any hit were thinned out: in the full panel of roughly 79,000, 15% have a hit. A number with no mark means an inactive call. The source made the active and inactive calls. Cut-off read from the data, not from the text of the source: active = growth inhibition above about 70%; inactive = the rest.

As to `O=S(=O)(O)N=Nc1ccc(O)cc1`, the growth inhibition in assay [1] (setting [7]) was 65%; in assay [1] (setting [8]) it was 98% (active); in assay [1] (at 50.0 µM), 91.5% (active); in assay [2] (setting [7]), 1%; in assay [2] (setting [8]), 99% (active); in assay [2] (at 50.0 µM) it was 94.3% (active). Besides, the growth inhibition in assay [3] (setting [7]) is 17%; in assay [3] (setting [8]), 98% (active); in assay [3] (at 50.0 µM), 93.2% (active); in assay [4] (setting [7]), -8%; in assay [4] (setting [8]), 98% (active); in assay [4] (at 50.0 µM), 91% (active). For the same molecule, the growth inhibition is -12% in assay [5] (setting [7]); 98% (active) in assay [5] (setting [8]); 92.8% (active) in assay [5] (at 50.0 µM); 37% in assay [6] (setting [7]); 98% (active) in assay [6] (setting [8]); 91.5% (active) in assay [6] (at 50.0 µM).

`Brc1cc2ccccc2c2ccccc12`: the growth inhibition in assay [1] (setting [7]) was 11%; in assay [1] (setting [8]), 91% (active); in assay [1] (at 50.0 µM) it was 75.1% (active); in assay [2] (setting [7]), -7%; in assay [2] (setting [8]), 54%; in assay [2] (at 50.0 µM), 65.2%. Besides, the growth inhibition in assay [3] (setting [7]) was 7%; in assay [3] (setting [8]) it was 89% (active); in assay [3] (at 50.0 µM) it was 59.8%; in assay [4] (setting [7]), 11%; in assay [4] (setting [8]) it was 28%; in assay [4] (at 50.0 µM) it was -16.1%. The growth inhibition in assay [5] (setting [7]) is 23%; in assay [5] (setting [8]), 81% (active); in assay [5] (at 50.0 µM), 55.3%; in assay [6] (setting [7]), 41%; in assay [6] (setting [8]), 91% (active); in assay [6] (at 50.0 µM), 40.8%.

Consider `O=C(NNc1ccc(F)cc1)C12CC3CC(CC(C3)C1)C2`, for which the growth inhibition in assay [1] (setting [7]) was 9%; in assay [1] (setting [8]), 90% (active); in assay [1] (at 50.0 µM) it was 98.4% (active); in assay [2] (setting [7]) it was 3%; in assay [2] (setting [8]), 68%; in assay [2] (at 50.0 µM), 17.8%. The growth inhibition was 4% in assay [3] (setting [7]); 98% (active) in assay [3] (setting [8]); 53.2% in assay [3] (at 50.0 µM); 4% in assay [4] (setting [7]); 57% in assay [4] (setting [8]); 27.1% in assay [4] (at 50.0 µM). The growth inhibition in assay [5] (setting [7]) was -3%; in assay [5] (setting [8]), 97% (active); in assay [5] (at 50.0 µM) it was 98.3% (active); in assay [6] (setting [7]), 2%; in assay [6] (setting [8]), 98% (active); in assay [6] (at 50.0 µM) it was 27.1%.

On to `CCN(CC)c1ccc(N=Nc2ccc(-c3nc4cccn(C)c-4n3)cc2)cc1`, for which the growth inhibition in assay [1] (setting [7]) was 8%; in assay [1] (setting [8]), 8%; in assay [1] (at 50.0 µM), 80.2% (active); in assay [2] (setting [7]) it was -5%; in assay [2] (setting [8]), -5%; in assay [2] (at 50.0 µM), 79.2% (active). In addition, the growth inhibition in assay [3] (setting [7]) is -13%; in assay [3] (setting [8]), -13%; in assay [3] (at 50.0 µM), 76.7% (active); in assay [4] (setting [7]), -2%; in assay [4] (setting [8]), -2%; in assay [4] (at 50.0 µM), 80.2% (active). Moreover, the growth inhibition in assay [5] (setting [7]) was 9%; in assay [5] (setting [8]), 9%; in assay [5] (at 50.0 µM), 84.3% (active); in assay [6] (setting [7]), -4%; in assay [6] (setting [8]), -4%; in assay [6] (at 50.0 µM), 82% (active).

For `CN1c2ccccc2C(C)(C)C12C=Cc1cc(O)ccc1O2` (stereo not given), the growth inhibition in assay [1] (setting [7]) is 20%; in assay [1] (setting [8]), 31%; in assay [1] (at 50.0 µM), 70.8% (active); in assay [2] (setting [7]), 9%; in assay [2] (setting [8]), 10%; in assay [2] (at 50.0 µM) it was 47.6%. Moreover, the growth inhibition in assay [3] (setting [7]) is 8%; in assay [3] (setting [8]) it was 38%; in assay [3] (at 50.0 µM), 61.9%; in assay [4] (setting [7]), 14%; in assay [4] (setting [8]) it was 23%; in assay [4] (at 50.0 µM), 35.6%. Further, the growth inhibition in assay [5] (setting [7]) was -4%; in assay [5] (setting [8]), 51%; in assay [5] (at 50.0 µM) it was 52.4%; in assay [6] (setting [7]) it was -15%; in assay [6] (setting [8]), 33%; in assay [6] (at 50.0 µM), 54.1%.

As to `CSc1nc(=S)c2[nH]c(C)nc2[nH]1`, the growth inhibition in assay [1] (setting [7]) is 0%; in assay [1] (setting [8]) it was 4%; in assay [1] (at 50.0 µM), 93.3% (active); in assay [2] (setting [7]), -2%; in assay [2] (setting [8]), -3%; in assay [2] (at 50.0 µM), 99.6% (active). Moreover, the growth inhibition was 0% in assay [3] (setting [7]); 1% in assay [3] (setting [8]); 99.2% (active) in assay [3] (at 50.0 µM); -3% in assay [4] (setting [7]); 6% in assay [4] (setting [8]); 98.5% (active) in assay [4] (at 50.0 µM). The growth inhibition in assay [5] (setting [7]) is -1%; in assay [5] (setting [8]), -6%; in assay [5] (at 50.0 µM), 99.6% (active); in assay [6] (setting [7]) it was 1%; in assay [6] (setting [8]) it was 3%; in assay [6] (at 50.0 µM) it was 97.5% (active).

Regarding `CCC(C(=O)C(C)C(O)C(C)CCc1ccc(C)c(O)c1C(=O)O)C1OC(CC)(C2CCC(O)(CC)C(C)O2)CC1C` (stereo not given), the growth inhibition was 28% in assay [1] (setting [7]); 96% (active) in assay [1] (setting [8]); 88.2% (active) in assay [1] (at 50.0 µM); 56% in assay [2] (setting [7]); 98% (active) in assay [2] (setting [8]); 90.7% (active) in assay [2] (at 50.0 µM). For the same molecule, the growth inhibition was 40% in assay [3] (setting [7]); 97% (active) in assay [3] (setting [8]); 90% (active) in assay [3] (at 50.0 µM); 73% (active) in assay [4] (setting [7]); 98% (active) in assay [4] (setting [8]); 89.2% (active) in assay [4] (at 50.0 µM). For the same molecule, the growth inhibition was 64% in assay [5] (setting [7]); 98% (active) in assay [5] (setting [8]); 88.7% (active) in assay [5] (at 50.0 µM); 28% in assay [6] (setting [7]); 97% (active) in assay [6] (setting [8]); 88.2% (active) in assay [6] (at 50.0 µM).

For the molecule `CNC(=O)N/N=C/c1ccc([N+](=O)[O-])o1`, the growth inhibition was 12% in assay [1] (setting [7]); 40% in assay [1] (setting [8]); 65.2% in assay [1] (at 50.0 µM); 4% in assay [2] (setting [7]); 22% in assay [2] (setting [8]); 38.6% in assay [2] (at 50.0 µM). Also, the growth inhibition in assay [3] (setting [7]) is 7%; in assay [3] (setting [8]), 29%; in assay [3] (at 50.0 µM) it was 70.3% (active); in assay [4] (setting [7]), 9%; in assay [4] (setting [8]) it was 15%; in assay [4] (at 50.0 µM), 11.8%. Also, the growth inhibition in assay [5] (setting [7]) was 10%; in assay [5] (setting [8]), 38%; in assay [5] (at 50.0 µM) it was 34%; in assay [6] (setting [7]), 12%; in assay [6] (setting [8]), 48%; in assay [6] (at 50.0 µM), 71.5% (active).

`CCOc1c(N=Nc2ccccc2OC)c(C)nn1C(N)=S`: the growth inhibition in assay [1] (setting [7]) is 6%; in assay [1] (setting [8]) it was 24%; in assay [1] (at 50.0 µM), 8.85%; in assay [2] (setting [7]), -10%; in assay [2] (setting [8]) it was 21%; in assay [2] (at 50.0 µM) it was 3.9%. For the same molecule, the growth inhibition in assay [3] (setting [7]) is -5%; in assay [3] (setting [8]) it was 41%; in assay [3] (at 50.0 µM), 9.1%; in assay [4] (setting [7]) it was -2%; in assay [4] (setting [8]) it was 3%; in assay [4] (at 50.0 µM) it was -20.6%. Moreover, the growth inhibition was 1% in assay [5] (setting [7]); 14% in assay [5] (setting [8]); 22.9% in assay [5] (at 50.0 µM); -4% in assay [6] (setting [7]); 21% in assay [6] (setting [8]); 29.9% in assay [6] (at 50.0 µM).

In the case of `O=C1C2(Cl)C(Cl)=C(Cl)C1(Cl)C1(Cl)C(Cl)=C(Cl)C(=O)C21Cl` (stereo not given), the growth inhibition in assay [1] (setting [7]) is 55%; in assay [1] (setting [8]), 88% (active); in assay [1] (at 50.0 µM) it was 98.2% (active); in assay [2] (setting [7]), 45%; in assay [2] (setting [8]), 92% (active); in assay [2] (at 50.0 µM), 54.2%. In addition, the growth inhibition in assay [3] (setting [7]) is 45%; in assay [3] (setting [8]), 92% (active); in assay [3] (at 50.0 µM) it was 39.8%; in assay [4] (setting [7]), 19%; in assay [4] (setting [8]), 89% (active); in assay [4] (at 50.0 µM) it was 76.4% (active). Also, the growth inhibition was 21% in assay [5] (setting [7]); 92% (active) in assay [5] (setting [8]); 28.4% in assay [5] (at 50.0 µM); 66% in assay [6] (setting [7]); 90% (active) in assay [6] (setting [8]); 61.2% in assay [6] (at 50.0 µM).
